“And” between values parts separate entries of the source, which are not always exact repeats. Equal entries are not always repeated. Structures can show the parent of a compound that is named as a salt. ± gives the standard deviation of the averaged measurements. Over roughly 1,900 compounds, “normalised cell viability (NPI; 0 = phenylarsine oxide control, 1 = DMSO control)” has its median near 1; the lowest 2% begin near 0.039. Only a selection was taken, and the lowest values are over-represented in it overall.
Test system: NCI-H1944
Assay: normalised cell viability (NPI; 0 = phenylarsine oxide control, 1 = DMSO control) (fraction of DMSO control); NCI-H1944 is a non-small cell lung cancer line; higher = more viable cells (less compound toxicity)
Settings: 6 days
[1] = glucocorticoid arm: hydrocortisone 2.75 uM co-treatment, compound 1 µM
[2] = glucocorticoid arm: hydrocortisone 2.75 uM co-treatment, compound 5 µM
[3] = glucocorticoid arm: hydrocortisone 2.75 uM pre-treated 2 days and continued, compound 1 µM
[4] = glucocorticoid arm: hydrocortisone 2.75 uM pre-treated 2 days and continued, compound 5 µM
[5] = glucocorticoid arm: vehicle, compound 1 µM
[6] = glucocorticoid arm: vehicle, compound 5 µM
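Also: CTB read-out in 384-well plates, triplicate wells, NPI normalised per plate against 1 µM phenylarsine oxide (0) and 0.1% DMSO (1) controls.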

## NCC(O)C1CCCCCCC1 (centres undefined) [2-Cyclooctyl-2-hydroxyethylamine hydrochloride]
[1]
  normalised cell viability: 0.987 ± 0.012
[2]
  normalised cell viability: 0.971 ± 0.016
[3]
  normalised cell viability: 0.998 ± 0.013
[4]
  normalised cell viability: 0.972 ± 0.02
[5]
  normalised cell viability: 0.9697 ± 0.0015
[6]
  normalised cell viability: 0.9663 ± 0.0085

## CCC(=O)NCC[C@@H]1CCc2ccc3c(c21)CCO3 [Ramelteon]
[1]
  normalised cell viability: 1 ± 0.018
[2]
  normalised cell viability: 1.01 ± 0.011
[3]
  normalised cell viability: 1.006 ± 0.0069
[4]
  normalised cell viability: 1.01 ± 0.019
[5]
  normalised cell viability: 0.9943 ± 0.009
[6]
  normalised cell viability: 0.9933 ± 0.0061

## Nc1nc(Cl)nc2c1ncn2[C@H]1C[C@H](O)[C@@H](CO)O1 [Cladribine]
[1]
  normalised cell viability: 0.0575 ± 0.013
[2]
  normalised cell viability: 0.0436 ± 0.0033
[3]
  normalised cell viability: 0.169 ± 0.0085
[4]
  normalised cell viability: 0.1867 ± 0.0011
[5]
  normalised cell viability: 0.0131 ± 0.0023
[6]
  normalised cell viability: 0.0121 ± 0.0031

## Nc1ncnc2c1ncn2[C@@H]1O[C@H](CO)[C@@H](O)[C@H]1O [Adenosine]
[1]
  normalised cell viability: 0.9973 ± 0.0046
[2]
  normalised cell viability: 1.01 ± 0.01
[3]
  normalised cell viability: 0.995 ± 0.015
[4]
  normalised cell viability: 0.987 ± 0.019
[5]
  normalised cell viability: 1 ± 0.015
[6]
  normalised cell viability: 1.003 ± 0.0058

## Nc1ncn([C@H]2C[C@H](O)[C@@H](CO)O2)c(=O)n1 [5-Aza-2'-deoxycytidine; Decitabine]
[1]
  normalised cell viability: 1.073 ± 0.0058
[2]
  normalised cell viability: 1.15 ± 0.026
[3]
  normalised cell viability: 1.07 ± 0.01
[4]
  normalised cell viability: 1.1 ± 0.02
[5]
  normalised cell viability: 0.204 ± 0.009
[6]
  normalised cell viability: 0.22 ± 0.021

## Nc1ncn([C@H]2C[C@H](O)[C@@H](CO)O2)c(=O)n1 [Decitabine]
[1]
  normalised cell viability: 1.1 and 1.06
[3]
  normalised cell viability: 1.08 and 1.05

## Nc1nc(Cl)nc2c1ncn2[C@@H]1O[C@H](CO)[C@@H](O)[C@@H]1F [Clofarabine]
[1]
  normalised cell viability: 0.124 ± 0.015
[2]
  normalised cell viability: 0.146 ± 0.0052
[3]
  normalised cell viability: 0.341 ± 0.017
[4]
  normalised cell viability: 0.302 ± 0.017
[5]
  normalised cell viability: 0.0363 ± 0.0032
[6]
  normalised cell viability: 0.0483 ± 0.0032

## Nc1ncn([C@H]2C[C@H](O)[C@@H](CO)O2)c(=O)n1 [5-Aza-2'-deoxycytidine]
[1]
  normalised cell viability: 1.087 ± 0.0058
[2]
  normalised cell viability: 1.12 ± 0.05
[3]
  normalised cell viability: 1.07 ± 0.01
[4]
  normalised cell viability: 1.09 ± 0.015
[5]
  normalised cell viability: 0.581 ± 0.051
[6]
  normalised cell viability: 0.296 ± 0.027

## Nc1nc(Cl)nc2c1ncn2[C@@H]1O[C@H](CO)[C@@H](O)[C@H]1O [2-Chloroadenosine]
[1]
  normalised cell viability: 0.998 ± 0.013
[2]
  normalised cell viability: 0.982 ± 0.011
[3]
  normalised cell viability: 0.998 ± 0.011
[4]
  normalised cell viability: 0.974 ± 0.052
[5]
  normalised cell viability: 0.9847 ± 0.0078
[6]
  normalised cell viability: 0.9883 ± 0.0078

## Nc1nc(Cl)nc2c1ncn2[C@@H]1O[C@H](COP(=O)(O)OP(=O)(O)OP(=O)(O)O)[C@H](O)C1O (some centres undefined) [2-Chloroadenosine triphosphate tetrasodium]
[1]
  normalised cell viability: 0.992 ± 0.0076
[2]
  normalised cell viability: 0.818 ± 0.041
[3]
  normalised cell viability: 0.988 ± 0.018
[4]
  normalised cell viability: 0.917 ± 0.019
[5]
  normalised cell viability: 0.987 ± 0.0044
[6]
  normalised cell viability: 0.981 ± 0.0056

## CN(C)CCOc1ccc(-c2nc(-c3ccncc3)c(-c3ccc4c(c3)CC/C4=N\O)[nH]2)cc1
[1]
  normalised cell viability: 1.103 ± 0.0058
[2]
  normalised cell viability: 1.16 ± 0.032
[3]
  normalised cell viability: 1.07 ± 0.011
[4]
  normalised cell viability: 1.11 ± 0.021
[5]
  normalised cell viability: 1.013 ± 0.0058
[6]
  normalised cell viability: 1 ± 0.05

## O=[N+]([O-])c1ccc(CSc2ncnc3c2ncn3[C@@H]2O[C@H](CO)[C@@H](O)[C@H]2O)cc1 [S-(4-Nitrobenzyl)-6-thioinosine]
[1]
  normalised cell viability: 0.9813 ± 0.0047
[2]
  normalised cell viability: 0.968 ± 0.027
[3]
  normalised cell viability: 0.987 ± 0.018
[4]
  normalised cell viability: 0.996 ± 0.059
[5]
  normalised cell viability: 0.9973 ± 0.0046
[6]
  normalised cell viability: 0.9917 ± 0.0097

## Nc1c(O)cc(O)cc1C=Cc1ccc(O)cc1 [Aminoresveratrol sulfate]
[1]
  normalised cell viability: 1 ± 0.015
[2]
  normalised cell viability: 1.01 ± 0.02
[3]
  normalised cell viability: 1.01 ± 0.015
[4]
  normalised cell viability: 1.01 ± 0.014
[5]
  normalised cell viability: 0.9937 ± 0.0027
[6]
  normalised cell viability: 1.01 ± 0.012

Reference: the supplement of paper PMC8285479
